Key:
Details in all cases: concentration: 1 μM, replicates: in singlicate; n = 1
MET = system: MET
MINK = system: T1, MINK
T1 construct: gene MINK1

MKK7 = system: MKK7
MKNK1 = system: MKNK1
MKNK2 = system: MKNK2
MLCK = system: T2, MLCK
T2 construct: gene MYLK3

MLK1 = system: T3, MLK1
T3 construct: gene MAP3K9

MLK2 = system: MLK2
MLK3 = system: MLK3
MRCKA = system: MRCKA
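Note: KINOMEscan kinase panel screen.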

Compound	%Inh (MET) [%]	%Inh (MINK) [%]	%Inh (MKK7) [%]	%Inh (MKNK1) [%]	%Inh (MKNK2) [%]	%Inh (MLCK) [%]	%Inh (MLK1) [%]	%Inh (MLK2) [%]	%Inh (MLK3) [%]	%Inh (MRCKA) [%]
O=C(NCc1cccs1)c1cc(C(=O)c2c(Cl)cccc2Cl)c[nH]1 [GW823670]	5	0	0	0	0	0	10	13	0	0
COc1ccc(-c2coc3ccc(-c4nnc(SCc5cccc(C#N)c5)o4)cc23)cc1	0	9	17	20	2	2	0	18	11	0
Cl.NS(=O)(=O)c1cccc(Nc2cc(-c3ccc(F)cc3)n[nH]2)c1 [GW824645]	0	57	19	8	0	29	0	4	0	0
COc1ccc(-c2cc3c(C)nc(N)nc3n([C@H]3CC[C@H](O)CC3)c2=O)cn1	0	0	0	0	0	0	0	0	0	0
CCCC(=O)Nc1n[nH]c2ncc(-c3cccc4ccccc34)cc12 [SB-642057]	0	21	0	10	7	0	0	0	0	9
Cc1nnc(-c2ccc3ncn(-c4ccc(S(C)=O)cc4)c3c2)o1 (stereo not drawn)	0	14	12	0	20	11	0	0	0	0
CC(C)(C)c1ccc(C(=O)Nc2cn3cc(-c4ccccc4)ccc3n2)cc1	0	36	0	0	13	14	0	0	0	0
Nc1nccc2scc(-c3ccc4c(c3)CCN4C(=O)Cc3ccccc3)c12 [GSK2576924]	0	7	9	3	2	3	0	0	5	11
Cc1cccc(-c2nc(Nc3ccc4c(cnn4C)c3)c3ccccc3n2)n1 [GW876731]	3	16	10	100	9	28	12	16	0	17
CCS(=O)c1ccc(-c2coc3ccc(-c4nnc(C)o4)cc23)cc1 (stereo not drawn)	0	15	23	17	1	0	0	7	15	0
CCS(=O)(=O)c1ccc(OC)c(Nc2ncc(-c3ccc(F)cc3)o2)c1.Cl [GW591947]	0	0	0	0	0	0	0	0	6	10
COC(=O)c1c(-c2ccccc2)c2cc(Br)ccc2c(=O)n1Cc1ccc(NC(=O)CCC(=O)O)cc1	18	0	0	0	0	0	0	0	0	0
COc1cccc(-n2cnc3c(N)ncnc32)c1 [SKF-97416]	0	22	30	0	31	5	2	0	0	13
CCC(=O)c1c(-c2ccccc2)c2cc(Cl)ccc2c(=O)n1Cc1cc(C(=O)NC2CC2)n(C)n1	0	0	25	0	11	5	0	15	0	8
COc1cc(OC)cc(-c2cc3cnc(N)nc3nc2NC(=O)NC(C)(C)C)c1	0	9	0	0	0	0	0	0	0	0
COC(=O)c1c(-c2ccccc2)c2cc(Br)ccc2c(=O)n1Cc1ccc(S(C)(=O)=O)cc1	2	10	19	8	0	3	1	0	0	0
COc1cc2ncn(-c3cc(OCc4ccncc4)c(C(N)=O)s3)c2cc1OC [GSK336313]	0	15	19	5	2	0	0	0	19	0
Cc1nn2c(=O)cc(N3CCOCC3)nc2n1Cc1cccc(Cl)c1Cl [GSK2342769]	1	0	0	0	4	7	0	0	0	10
